Measurements from PubChem BioAssay AID1159580 (chemical genetic matrix, 2015).
“And” between values parts separate entries of the source, which are not always exact repeats. Equal entries are not always repeated. The whole screen tested about 5,500 compounds, of which about 2,000 (36%) were called active. About 18% were inconclusive and are not listed. Rule as the data show it: active = normalized growth mostly below about 0.91 (no sharp cut-off); inconclusive = no clear call, values can overlap the other calls; inactive = mostly above about 0.92. Some of the results follow.

Assay: chemical genetic growth profiling, strain panel (AID 1159580);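 also: tested at 20 µM; growth read once vehicle control cultures reached saturation at 30 °C; 1 = growth at the plate median or of vehicle wells; lower values mean less growth of the strain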
Settings: S. cerevisiae deletion strains, growth OD
[1] = locus YNL128W, strain TEP1, active compounds read low

Measured: normalized growth

CCC(C)C(NC)C(=O)O (stereo not drawn)
inactive: locus YAL013W, strain DEP1, active compounds read low 1.02 | locus YAL021C, strain ccr4, active compounds read low 1.03 | locus YAL026C, strain drs2, active compounds read low 1.02 | locus YAL030W, strain snc1, active compounds read low 1.01 | locus YBL061C, strain skt5, active compounds read low 1.03 | locus YBR009C, strain hhf1, active compounds read low 1.02 | locus YBR021W, strain FUR4, active compounds read low 1.01 | locus YBR023C, strain chs3, active compounds read low 1.02 | locus YBR171W, strain sec66, active compounds read low 1.05 | locus YBR229C, strain ROT2, active compounds read low 0.947 | locus YBR231C, strain swc5, active compounds read low 1.01 | locus YBR279W, strain paf1, active compounds read low 1.01 | locus YCL011C, strain gbp2, active compounds read low 1.02 | locus YCL016C, strain dcc1, active compounds read low 1.03 | locus YCL029C, strain bik1, active compounds read low 0.982 | locus YCL061C, strain MRC1, active compounds read low 1.03 | locus YCL069W, strain vba3, active compounds read low 1.02 | locus YCR088W, strain abp1, active compounds read low 1 | locus YDL005C, strain med2, active compounds read low 1.02 | locus YDL035C, strain GPR1, active compounds read low 0.981 | locus YDL040C, strain nat1, active compounds read low 1.01 | locus YDL074C, strain BRE1, active compounds read low 1.01 | locus YDL101C, strain DUN1, active compounds read low 0.983 | locus YDL134C, strain PPH21, active compounds read low 0.984 | locus YDL185W, strain tfp1, active compounds read low 0.986 | locus YDL192W, strain arf1, active compounds read low 1 | locus YDR001C, strain nth1, active compounds read low 1.02 | locus YDR069C, strain doa4, active compounds read low 1.02 | locus YDR101C, strain arx1, active compounds read low 1 | locus YDR137W, strain rgp1, active compounds read low 1.06 | locus YDR159W, strain sac3, active compounds read low 1.02 | locus YDR162C, strain NBP2, active compounds read low 0.966 | locus YDR195W, strain ref2 0.985 | locus YDR297W, strain sur2, active compounds read low 1.01 | locus YDR318W, strain mcm21, active compounds read low 0.985 | locus YDR334W, strain swr1, active compounds read low 1.02 | locus YDR335W, strain msn5, active compounds read low 1.01 | locus YDR388W, active compounds read low 0.994 | locus YDR392W, strain spt3, active compounds read low 0.986 | locus YDR502C, strain sam2, active compounds read low 0.997 | locus YEL003W, strain gim4, active compounds read low 1.01 | locus YEL037C, strain rad23, active compounds read low 1.02 | locus YEL061C, strain CIN8 (second series), active compounds read low 1.02 | locus YEL061C, strain CIN8, active compounds read low 0.983 | locus YER015W, strain faa2, active compounds read low 1.02 | locus YER016W, strain bim1, active compounds read low 1.01 | locus YER110C, active compounds read low 0.979 | locus YER111C, strain swi4, active compounds read low 1.03 | locus YER155C, strain BEM2 (second series), active compounds read low 1.01 | locus YER155C, strain BEM2, active compounds read low 1 | locus YER167W, strain BCK2, active compounds read low 0.975 | locus YFR010W, strain ubp6, active compounds read low 1.03 | locus YGL078C, strain dbp3, active compounds read low 0.999 | locus YGL086W, strain mad1, active compounds read low 1.01 | locus YGL167C, strain pmr1, active compounds read low 1.02 | locus YGL173C, strain kem1, active compounds read low 1.03 | locus YGL227W, strain vid30, active compounds read low 1.02 | locus YGL240W, strain doc1, active compounds read low 1.01 | locus YGL248W, strain PDE1, active compounds read low 0.982 | locus YGL253W, strain hxk2, active compounds read low 1.02 | locus YGR135W, strain pre9, active compounds read low 0.99 | locus YGR252W, strain gcn5, active compounds read low 0.986 | locus YHR013C, strain ard1, active compounds read low 1.03 | locus YHR027C, strain rpn1, active compounds read low 1.03 | locus YHR030C, strain SLT2, active compounds read low 0.985 and 1.06 | locus YHR079C, strain IRE1 (second series), active compounds read low 0.991 | locus YHR079C, strain IRE1, active compounds read low 1.09 | locus YHR094C, strain hxt1, active compounds read low 0.977 | locus YHR129C, strain ARP1, active compounds read low 0.99 | locus YHR142W, strain chs7, active compounds read low 1.02 | locus YHR200W, strain rpn10, active compounds read low 0.986 | locus YIL066C, strain RNR3, active compounds read low 0.944 | locus YIL073C, strain SPO22, active compounds read low 0.972 | locus YIL125W, strain kgd1, active compounds read low 0.982 | locus YIR030C, strain dcg1, active compounds read low 0.99 | locus YJL092W, strain hpr5, active compounds read low 1.03 | locus YJL095W, strain BCK1 (second series), active compounds read low 1.01 | locus YJL095W, strain BCK1, active compounds read low 1.05 | locus YJL115W, strain asf1, active compounds read low 1.03 | locus YJL129C, strain trk1, active compounds read low 1.05 | locus YJL134W, strain LCB3, active compounds read low 0.967 | locus YJL154C, strain vps35, active compounds read low 1.01 | locus YJL164C, strain tpk1, active compounds read low 1.03 | locus YJL166W, strain qcr8, active compounds read low 1.02 | locus YJL168C, strain set2, active compounds read low 0.993 | locus YJL187C, strain SWE1 (second series), active compounds read low 1 | locus YJL187C, strain SWE1, active compounds read low 1.01 | locus YJR043C, strain POL32, active compounds read low 0.969 | locus YJR066W, strain TOR1, active compounds read low 1 | locus YKL009W, strain mrt4, active compounds read low 1.01 | locus YKL068W, active compounds read low 0.973 | locus YKL085W, strain MDH1 (second series), active compounds read low 0.979 | locus YKL085W, strain MDH1, active compounds read low 0.979 | locus YKL160W, strain elf1, active compounds read low 1.02 | locus YKL190W, strain CNB1, active compounds read low 1 | locus YKR001C, strain vps1, active compounds read low 1 | locus YKR026C, strain gcn3, active compounds read low 1.02 | locus YKR091W, strain srl3, active compounds read low 1 | locus YLL001W, strain dnm1, active compounds read low 1.03 | locus YLL026W, active compounds read low 1.01 | locus YLL041C, strain sdh2, active compounds read low 1.02 | locus YLR027C, strain aat2, active compounds read low 1.02 | locus YLR039C, strain RIC1, active compounds read low 0.995 | locus YLR058C, strain SHM2, active compounds read low 0.935 | locus YLR102C, strain apc9, active compounds read low 0.985 | locus YLR113W, strain HOG1, active compounds read low 1.09 | locus YLR221C, strain rsa3, active compounds read low 1.03 | locus YLR258W, strain gsy2, active compounds read low 1.01 | locus YLR262C, strain YPT6 (second series), active compounds read low 1.05 | locus YLR262C, strain YPT6, active compounds read low 0.989 | locus YLR268W, strain sec22, active compounds read low 1.03 | locus YLR320W, strain mms22, active compounds read low 1.03 | locus YLR330W, strain CHS5, active compounds read low 0.987 | locus YLR342W, strain FKS1 (second series), active compounds read low 0.977 | locus YLR342W, strain FKS1, active compounds read low 1.01 | locus YLR357W, strain rsc2, active compounds read low 1.02 | locus YLR370C, strain arc18, active compounds read low 1.03 | locus YLR371W, strain rom2, active compounds read low 0.982 | locus YLR384C, strain iki3, active compounds read low 1.01 | locus YLR418C, strain cdc73, active compounds read low 0.971 | locus YML016C, strain PPZ1, active compounds read low 0.992 | locus YML032C, strain rad52, active compounds read low 0.963 | locus YML120C, strain ndi1, active compounds read low 1.01 | locus YML124C, strain tub3, active compounds read low 0.997 | locus YMR058W, strain fet3, active compounds read low 1.03 | locus YMR078C, strain ctf18, active compounds read low 0.985 | locus YMR125W, strain sto1, active compounds read low 1.01 | locus YMR129W, active compounds read low 1.02 | locus YMR205C, strain PFK2, active compounds read low 1.03 | locus YMR223W, strain ubp8, active compounds read low 0.991 | locus YMR231W, strain pep5, active compounds read low 1.01 | locus YMR307W, strain GAS1, active compounds read low 1.02 | locus YNL067W, strain RPL9B, active compounds read low 1.03 | locus YNL071W, strain lat1, active compounds read low 1.02 | [1] 0.986 | locus YNL183C, strain NPR1, active compounds read low 0.998 | locus YNL209W, strain ssb2, active compounds read low 1.01 | locus YNL233W, strain BNI4, active compounds read low 1.04 | locus YNL248C, strain rpa49, active compounds read low 1.02 | locus YNL250W, strain rad50, active compounds read low 0.962 | locus YNL271C, strain bni1, active compounds read low 0.992 | locus YNL298W, strain CLA4, active compounds read low 0.988 | locus YNL307C, strain MCK1, active compounds read low 0.988 | locus YNL322C, strain KRE1 (second series), active compounds read low 1.02 | locus YNR049C, strain mso1, active compounds read low 1.02 | locus YNR052C, strain pop2, active compounds read low 1.01 | locus YOL012C, strain htz1 0.872 | locus YOL147C, strain pex11, active compounds read low 0.976 | locus YOR001W, strain rrp6, active compounds read low 1.02 | locus YOR061W, strain CKA2, active compounds read low 0.961 | locus YOR069W, strain VPS5, active compounds read low 0.984 | locus YOR070C, strain gyp1, active compounds read low 1.03 | locus YOR080W, strain dia2, active compounds read low 1.02 | locus YOR083W, strain WHI5, active compounds read low 1.02 | locus YOR106W, strain vam3, active compounds read low 1.02 | locus YOR136W, strain idh2, active compounds read low 0.994 | locus YOR144C, strain elg1, active compounds read low 0.993 | locus YOR184W, strain ser1, active compounds read low 0.989 | locus YOR231W, strain MKK1, active compounds read low 1.08 | locus YOR265W, strain rbl2, active compounds read low 1.01 | locus YOR270C, strain vph1, active compounds read low 1.05 | locus YOR290C, strain snf2, active compounds read low 1.02 | locus YOR316C, strain cot1, active compounds read low 0.993 | locus YPL051W, strain arl3, active compounds read low 1.04 | locus YPL078C, strain atp4, active compounds read low 1.02 | locus YPL106C, strain sse1, active compounds read low 1.01 | locus YPL240C, strain hsp82, active compounds read low 1 | locus YPL241C, strain CIN2, active compounds read low 0.98 | locus YPL256C, strain CLN2, active compounds read low 1.09 | locus YPR119W, strain clb2, active compounds read low 0.991 | locus YPR141C, strain kar3, active compounds read low 0.978 | locus YPR163C, strain tif3, active compounds read low 0.985 | locus YPR167C, strain met16, active compounds read low 0.989 | strain wtn01, active compounds read low 1.01

NC(=O)c1cc[n+](CC2=C(C(=O)O)N3C(=O)[C@@H](NC(=O)[C@@H](c4ccccc4)S(=O)(=O)[O-])[C@H]3SC2)cc1
inactive: locus YAL040C, strain CLN3, active compounds read low 0.993 | locus YCL061C, strain MRC1 (second series), active compounds read low 0.999 | locus YER002W, strain NOP16, active compounds read low 0.995 | [1] 1 | locus YNL175C, strain NOP13, active compounds read low 1 | locus YNL197C, strain WHI3, active compounds read low 0.983 | locus YNL224C, strain SQS1, active compounds read low 1 | locus YOR083W, strain WHI5 (second series), active compounds read low 1.07 | locus YPL055C, strain LGE1, active compounds read low 0.988
